These results are taken from ChEMBL document CHEMBL2218924, “A broad activity screen in support of a chemogenomic map for kinase signalling research and drug discovery” (Biochem J, 2013).

In assay [1] the target is Rho-associated protein kinase 2 (Homo sapiens) (UniProt O75116). The note with it: at 1 µM.
The target is the same in assay [2]. The note with it: at 10 µM.
For assay [3], the target named is Proto-oncogene tyrosine-protein kinase receptor Ret (Homo sapiens) (UniProt P07949). The settings on record: at 1 µM.
Assay [4] shares this target. The settings on record: at 10 µM.
For assay [5], the target named is Macrophage-stimulating protein receptor (Homo sapiens) (UniProt Q04912). The note with it: at 1 µM.
The target is the same in assay [6]. The settings on record: at 10 µM.
The target of assay [7] is Proto-oncogene tyrosine-protein kinase ROS (Homo sapiens) (UniProt P08922). The note with it: at 1 µM.
Assay [8] shares this target. The note with it: at 10 µM.
Assay [9] addresses T1, Tyrosine-protein kinase receptor TYRO3 (Homo sapiens) (UniProt Q06418).
T1 sequence (whole entry): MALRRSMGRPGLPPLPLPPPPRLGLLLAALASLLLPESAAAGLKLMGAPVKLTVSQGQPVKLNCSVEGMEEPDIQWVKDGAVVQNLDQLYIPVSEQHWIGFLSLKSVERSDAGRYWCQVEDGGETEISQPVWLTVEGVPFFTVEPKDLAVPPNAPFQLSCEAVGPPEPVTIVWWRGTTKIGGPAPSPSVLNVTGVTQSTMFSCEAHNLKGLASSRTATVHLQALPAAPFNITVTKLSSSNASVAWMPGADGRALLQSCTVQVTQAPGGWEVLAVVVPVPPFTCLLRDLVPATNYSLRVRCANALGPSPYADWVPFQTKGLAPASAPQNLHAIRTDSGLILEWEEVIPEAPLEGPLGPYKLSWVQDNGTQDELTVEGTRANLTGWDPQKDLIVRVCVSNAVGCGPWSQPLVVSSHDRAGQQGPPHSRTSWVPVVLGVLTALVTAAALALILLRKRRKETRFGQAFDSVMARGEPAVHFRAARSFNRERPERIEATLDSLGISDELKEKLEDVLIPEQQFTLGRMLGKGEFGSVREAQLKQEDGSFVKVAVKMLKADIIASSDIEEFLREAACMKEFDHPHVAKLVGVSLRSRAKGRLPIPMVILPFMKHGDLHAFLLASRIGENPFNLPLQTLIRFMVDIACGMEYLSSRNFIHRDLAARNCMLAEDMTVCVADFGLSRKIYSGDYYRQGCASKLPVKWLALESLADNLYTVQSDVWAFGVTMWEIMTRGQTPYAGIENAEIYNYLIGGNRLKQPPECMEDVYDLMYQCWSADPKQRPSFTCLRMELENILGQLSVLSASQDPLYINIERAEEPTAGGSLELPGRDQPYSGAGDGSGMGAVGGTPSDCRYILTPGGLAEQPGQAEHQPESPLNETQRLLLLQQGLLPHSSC
The note with it: at 1 µM.

Assay [10] has as its target T1, Tyrosine-protein kinase receptor TYRO3 (Homo sapiens). The note with it: at 10 µM.

Chain of Proto-oncogene tyrosine-protein kinase ROS (Homo sapiens) (P08922 whole entry): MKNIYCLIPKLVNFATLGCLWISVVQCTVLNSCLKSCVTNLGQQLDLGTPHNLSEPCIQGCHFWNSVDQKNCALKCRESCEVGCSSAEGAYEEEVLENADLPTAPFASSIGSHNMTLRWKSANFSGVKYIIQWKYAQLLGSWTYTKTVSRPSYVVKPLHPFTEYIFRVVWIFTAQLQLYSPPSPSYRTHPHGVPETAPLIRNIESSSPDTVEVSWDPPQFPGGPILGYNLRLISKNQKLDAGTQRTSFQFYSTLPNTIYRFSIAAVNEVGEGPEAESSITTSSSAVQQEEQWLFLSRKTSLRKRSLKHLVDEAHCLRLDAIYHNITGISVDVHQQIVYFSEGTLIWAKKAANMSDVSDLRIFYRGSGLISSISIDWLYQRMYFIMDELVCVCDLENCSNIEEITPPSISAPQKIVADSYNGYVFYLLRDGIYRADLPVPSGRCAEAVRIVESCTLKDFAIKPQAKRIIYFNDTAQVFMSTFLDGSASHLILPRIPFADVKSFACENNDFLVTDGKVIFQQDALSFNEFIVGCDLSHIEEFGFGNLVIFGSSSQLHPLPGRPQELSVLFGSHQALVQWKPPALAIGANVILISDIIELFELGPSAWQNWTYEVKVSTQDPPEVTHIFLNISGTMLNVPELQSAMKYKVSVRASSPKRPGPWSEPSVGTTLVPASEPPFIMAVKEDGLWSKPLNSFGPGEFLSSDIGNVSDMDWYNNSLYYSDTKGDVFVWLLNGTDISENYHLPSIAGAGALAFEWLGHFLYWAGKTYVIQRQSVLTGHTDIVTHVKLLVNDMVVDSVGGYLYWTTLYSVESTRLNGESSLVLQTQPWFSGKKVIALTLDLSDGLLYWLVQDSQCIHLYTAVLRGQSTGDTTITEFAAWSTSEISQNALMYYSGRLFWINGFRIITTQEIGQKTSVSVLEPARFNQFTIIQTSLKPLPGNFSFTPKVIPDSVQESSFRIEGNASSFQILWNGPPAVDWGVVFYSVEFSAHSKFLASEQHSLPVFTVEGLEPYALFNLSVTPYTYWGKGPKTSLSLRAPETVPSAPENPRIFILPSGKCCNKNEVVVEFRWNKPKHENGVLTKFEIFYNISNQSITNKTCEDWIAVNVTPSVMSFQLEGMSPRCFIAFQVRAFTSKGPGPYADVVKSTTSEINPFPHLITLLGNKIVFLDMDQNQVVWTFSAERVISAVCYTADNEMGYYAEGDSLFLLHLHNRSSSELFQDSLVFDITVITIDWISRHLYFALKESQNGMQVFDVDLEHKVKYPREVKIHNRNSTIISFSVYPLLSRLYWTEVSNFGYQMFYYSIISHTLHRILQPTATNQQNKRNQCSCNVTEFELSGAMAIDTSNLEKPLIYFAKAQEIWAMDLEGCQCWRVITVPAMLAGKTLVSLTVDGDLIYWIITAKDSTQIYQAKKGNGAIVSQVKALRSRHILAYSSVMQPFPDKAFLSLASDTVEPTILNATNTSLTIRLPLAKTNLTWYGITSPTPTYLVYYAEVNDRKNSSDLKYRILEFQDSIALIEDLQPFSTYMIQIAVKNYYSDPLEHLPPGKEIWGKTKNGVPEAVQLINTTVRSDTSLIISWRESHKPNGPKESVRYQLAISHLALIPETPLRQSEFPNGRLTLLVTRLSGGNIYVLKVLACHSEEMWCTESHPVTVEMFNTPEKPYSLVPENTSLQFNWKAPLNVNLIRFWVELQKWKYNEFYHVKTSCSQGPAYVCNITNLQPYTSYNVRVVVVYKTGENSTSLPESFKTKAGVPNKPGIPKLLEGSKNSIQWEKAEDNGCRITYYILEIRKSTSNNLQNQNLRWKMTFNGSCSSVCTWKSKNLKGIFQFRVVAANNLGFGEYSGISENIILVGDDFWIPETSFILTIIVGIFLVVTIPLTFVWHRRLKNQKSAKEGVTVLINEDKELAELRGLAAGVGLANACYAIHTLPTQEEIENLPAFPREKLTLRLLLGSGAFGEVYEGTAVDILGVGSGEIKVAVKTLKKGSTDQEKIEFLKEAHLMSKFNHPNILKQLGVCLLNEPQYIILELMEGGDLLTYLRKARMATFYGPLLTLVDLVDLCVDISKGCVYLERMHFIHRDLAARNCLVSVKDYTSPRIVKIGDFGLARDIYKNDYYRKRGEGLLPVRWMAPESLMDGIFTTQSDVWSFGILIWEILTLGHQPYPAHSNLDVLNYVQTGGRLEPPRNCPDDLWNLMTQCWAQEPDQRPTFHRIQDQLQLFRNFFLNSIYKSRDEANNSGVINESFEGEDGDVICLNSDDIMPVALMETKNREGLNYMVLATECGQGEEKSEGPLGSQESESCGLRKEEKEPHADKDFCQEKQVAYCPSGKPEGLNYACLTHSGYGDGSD
Chain of Rho-associated protein kinase 2 (Homo sapiens) (O75116 whole entry, looked up): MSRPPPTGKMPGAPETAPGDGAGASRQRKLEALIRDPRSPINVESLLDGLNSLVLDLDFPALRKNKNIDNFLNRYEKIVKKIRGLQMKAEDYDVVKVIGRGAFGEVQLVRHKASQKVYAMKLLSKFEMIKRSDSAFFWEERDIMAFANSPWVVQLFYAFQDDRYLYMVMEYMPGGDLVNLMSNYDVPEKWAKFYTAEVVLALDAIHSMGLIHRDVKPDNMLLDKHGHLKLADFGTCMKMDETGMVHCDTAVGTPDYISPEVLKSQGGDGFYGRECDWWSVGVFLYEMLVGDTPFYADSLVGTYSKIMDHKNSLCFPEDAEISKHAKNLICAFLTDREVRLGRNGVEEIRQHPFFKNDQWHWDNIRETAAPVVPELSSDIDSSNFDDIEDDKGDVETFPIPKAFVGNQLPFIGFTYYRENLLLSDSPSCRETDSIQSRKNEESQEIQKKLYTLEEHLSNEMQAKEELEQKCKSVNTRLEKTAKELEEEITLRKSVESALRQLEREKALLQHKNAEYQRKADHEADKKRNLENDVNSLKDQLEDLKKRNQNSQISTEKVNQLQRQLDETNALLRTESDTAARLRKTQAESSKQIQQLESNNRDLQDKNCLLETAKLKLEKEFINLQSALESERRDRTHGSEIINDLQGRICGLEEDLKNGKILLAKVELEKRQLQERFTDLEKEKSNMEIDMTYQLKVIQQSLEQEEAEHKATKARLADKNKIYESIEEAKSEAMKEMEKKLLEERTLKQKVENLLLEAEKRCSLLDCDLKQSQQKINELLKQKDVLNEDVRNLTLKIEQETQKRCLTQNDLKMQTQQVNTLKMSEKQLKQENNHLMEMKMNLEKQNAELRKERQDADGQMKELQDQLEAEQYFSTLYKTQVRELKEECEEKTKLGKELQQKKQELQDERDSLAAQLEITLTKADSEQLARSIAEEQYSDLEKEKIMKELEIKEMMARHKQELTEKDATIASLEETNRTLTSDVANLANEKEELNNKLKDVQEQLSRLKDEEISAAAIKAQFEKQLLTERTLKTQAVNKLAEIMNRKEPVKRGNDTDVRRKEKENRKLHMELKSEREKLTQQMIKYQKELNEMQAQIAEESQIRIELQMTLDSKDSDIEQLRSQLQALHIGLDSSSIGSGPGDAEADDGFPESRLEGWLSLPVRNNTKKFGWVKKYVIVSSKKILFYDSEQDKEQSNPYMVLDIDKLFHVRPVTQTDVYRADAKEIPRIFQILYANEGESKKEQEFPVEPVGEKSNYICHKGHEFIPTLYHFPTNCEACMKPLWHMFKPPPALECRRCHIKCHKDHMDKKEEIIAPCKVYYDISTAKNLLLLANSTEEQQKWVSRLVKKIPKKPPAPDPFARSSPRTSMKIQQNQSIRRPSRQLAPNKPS
Chain of Macrophage-stimulating protein receptor (Homo sapiens) (Q04912 25-304 limits assumed): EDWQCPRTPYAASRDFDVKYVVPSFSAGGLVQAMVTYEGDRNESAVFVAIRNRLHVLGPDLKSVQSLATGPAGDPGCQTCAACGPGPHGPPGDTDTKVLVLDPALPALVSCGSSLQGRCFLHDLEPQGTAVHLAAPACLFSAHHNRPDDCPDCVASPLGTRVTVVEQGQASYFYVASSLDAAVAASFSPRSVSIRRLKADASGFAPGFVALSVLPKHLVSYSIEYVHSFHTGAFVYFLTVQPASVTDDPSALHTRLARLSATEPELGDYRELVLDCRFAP
Chain of Macrophage-stimulating protein receptor (Homo sapiens) (Q04912 310-1400 limits assumed): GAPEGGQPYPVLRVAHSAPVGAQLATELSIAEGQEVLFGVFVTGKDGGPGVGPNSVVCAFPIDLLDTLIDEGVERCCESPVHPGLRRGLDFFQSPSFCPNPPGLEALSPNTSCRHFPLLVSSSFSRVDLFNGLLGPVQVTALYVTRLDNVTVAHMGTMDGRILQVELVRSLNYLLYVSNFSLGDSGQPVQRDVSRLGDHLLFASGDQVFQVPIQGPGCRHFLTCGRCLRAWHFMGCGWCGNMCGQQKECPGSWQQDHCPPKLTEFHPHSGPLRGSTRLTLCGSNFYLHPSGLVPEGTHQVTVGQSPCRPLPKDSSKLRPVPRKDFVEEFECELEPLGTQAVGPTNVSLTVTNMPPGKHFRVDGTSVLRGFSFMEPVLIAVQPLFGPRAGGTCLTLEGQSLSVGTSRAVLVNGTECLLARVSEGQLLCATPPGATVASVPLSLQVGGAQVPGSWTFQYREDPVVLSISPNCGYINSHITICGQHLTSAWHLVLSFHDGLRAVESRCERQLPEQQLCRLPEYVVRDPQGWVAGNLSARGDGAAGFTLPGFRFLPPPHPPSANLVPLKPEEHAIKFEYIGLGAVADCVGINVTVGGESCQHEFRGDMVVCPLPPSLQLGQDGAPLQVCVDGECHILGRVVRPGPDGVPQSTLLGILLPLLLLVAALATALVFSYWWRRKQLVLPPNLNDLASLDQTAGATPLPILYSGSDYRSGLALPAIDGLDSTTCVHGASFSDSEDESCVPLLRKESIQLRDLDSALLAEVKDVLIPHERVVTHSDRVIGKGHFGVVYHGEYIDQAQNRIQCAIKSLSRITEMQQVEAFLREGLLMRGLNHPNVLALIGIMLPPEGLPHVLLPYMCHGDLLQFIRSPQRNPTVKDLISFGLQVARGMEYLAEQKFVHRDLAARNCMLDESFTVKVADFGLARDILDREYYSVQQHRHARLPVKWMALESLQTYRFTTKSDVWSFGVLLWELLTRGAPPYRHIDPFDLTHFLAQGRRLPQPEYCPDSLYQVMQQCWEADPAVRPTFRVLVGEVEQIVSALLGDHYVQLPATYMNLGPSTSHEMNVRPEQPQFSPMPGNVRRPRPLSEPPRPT

With `Cn1cc(/C=C2\C(=O)Nc3ccc(S(N)(=O)=O)cc32)c2ccccc21`, the residual activity in [1] came to 37%; in assay [2] it was 13%; in assay [3] it was 1%; in assay [4] it was 1%; in assay [5], 94%; in [6] it was 82%. In addition, the residual activity in assay [7] is 98%; in assay [8] it was 109%; in assay [9], 67%; in assay [10], 53%.
Consider `CNc1cc2c(Nc3cccc(Br)c3)ncnc2cn1`, for which the residual activity stood at 100% in assay [1]; 85% in [2]; 67% in [3]; 75% in [4]; 88% in assay [5]; 66% in [6]. For the same compound, the residual activity in assay [7] came out at 96%; in assay [8] it was 99%; in assay [9] it was 77%; in assay [10], 83%.
With `COc1ccc(S(=O)(=O)N(CCO)c2ccccc2CN(C)C/C=C/c2ccc(Cl)cc2)cc1`, the residual activity in assay [1] was 100%; in assay [2] it was 91%; in assay [3], 105%; in [4] it was 87%; in assay [5], 90%; in assay [6], 88%. Further, the residual activity is 105% in [7], 87% in assay [8], 113% in assay [9] and 112% in assay [10].
Regarding `O=Nc1c(-c2c(O)[nH]c3ccccc23)[nH]c2ccccc12`, the residual activity in assay [1] was 85%; in assay [2], 82%; in [3], 1%; in assay [4] it was 0%; in assay [5], 86%; in assay [6] it was 71%. The residual activity was determined as 105% in assay [7], 88% in assay [8], 62% in assay [9] and 15% in assay [10].
For `CO[C@H]1C[C@@H]2CC[C@@H](C)[C@@](O)(O2)C(=O)C(=O)N2CCCC[C@H]2C(=O)O[C@H]([C@H](C)C[C@@H]2CC[C@@H](O)[C@H](OC)C2)CC(=O)[C@H](C)/C=C(\C)[C@@H](O)[C@@H](OC)C(=O)[C@H](C)C[C@H](C)/C=C/C=C/C=C/1C`, the residual activity in assay [1] stood at 99%; in [2], 92%; in assay [3], 102%; in assay [4], 107%; in assay [5] it was 99%; in [6] it was 80%. In addition, the residual activity amounted to 90% in [7], 92% in assay [8], 94% in assay [9] and 118% in assay [10].
In the case of `Cc1cncc2cccc(S(=O)(=O)N3CCCN(C(=O)CN)C[C@H]3C)c12`, the residual activity in [1] is 1%; in [2], -1%; in assay [3], 91%; in [4], 90%; in [5], 89%; in [6] it was 70%. Besides, the residual activity in [7] came out at 90%; in assay [8] it was 82%; in assay [9], 83%; in assay [10], 95%.
For `Nc1cccc(-c2cc3c(Oc4cccc(O)c4)ncnc3[nH]2)c1`, the residual activity in assay [1] stood at 93%; in assay [2], 87%; in [3] it was 2%; in assay [4], 0%; in assay [5], 83%; in [6] it was 40%. Further, the residual activity in [7] is 98%; in assay [8] it was 60%; in assay [9] it was 6%; in [10] it was 0%.
For `O=C1NC(=O)/C(=C/c2ccc3c(c2)OC(F)(F)O3)S1`, the residual activity in [1] is 113%; in [2], 89%; in [3], 91%; in [4] it was 98%; in [5], 100%; in assay [6], 77%. In addition, the residual activity in [7] is 105%; in assay [8], 108%; in assay [9] it was 96%; in assay [10] it was 105%.
Take `COc1ccc(C(=O)Nc2sc3c(c2C(N)=O)CCCC3)cc1OC`: the residual activity in [1] amounted to 96%; in assay [2] it was 80%; in [3], 93%; in assay [4] it was 113%; in assay [5], 99%; in assay [6], 73%. Moreover, the residual activity in [7] was found to be 96%; in assay [8], 97%; in assay [9] it was 86%; in assay [10], 96%.
On to `Oc1c2ccccc2c2c3c(cccc13)N=N2`, for which the residual activity in assay [1] turned out to be 74%; in [2], 39%; in assay [3], 43%; in assay [4], 11%; in assay [5] it was 78%; in [6] it was 51%. Further, the residual activity stood at 93% in assay [7], 85% in [8], 97% in assay [9] and 81% in assay [10].
`N#Cc1cnc2cnc(NCc3cccnc3)cc2c1Nc1ccc(F)c(Cl)c1`: the residual activity in assay [1] stood at 2%; in [2], 3%; in assay [3], 88%; in [4], 62%; in [5] it was 100%; in assay [6] it was 88%. The residual activity in assay [7] worked out at 67%; in [8], 52%.
For the compound `O=C(Nc1cccc(Nc2nccc(Nc3cccc(C(F)(F)F)c3)n2)c1)C1CC1`, the residual activity in [1] was found to be 108%; in assay [2] it was 88%; in assay [3] it was 74%; in [4], 81%; in assay [5], 93%; in assay [6], 38%. Further, the residual activity turned out to be 102% in [7], 68% in assay [8], 70% in assay [9] and 89% in assay [10].
On to `O=C(O)c1ccc2c3c1cccc3c(=O)n1c3ccccc3nc21`, for which the residual activity amounted to 119% in assay [1]; 107% in assay [2]; 97% in assay [3]; 61% in assay [4]; 106% in assay [5]; 109% in assay [6]. In addition, the residual activity in assay [7] was found to be 109%; in [8], 101%; in assay [9] it was 98%; in assay [10], 88%.
Consider `CCOc1cc2ncnc(Nc3cccc(Br)c3)c2cc1OCC`, for which the residual activity in assay [1] was 91%; in assay [2], 70%; in assay [3], 30%; in assay [4] it was 1%; in [5], 101%; in [6] it was 57%. Moreover, the residual activity was found to be 103% in assay [7], 100% in assay [8], 51% in assay [9] and 16% in [10].
As for `Ic1cccc(CSc2nnc(-c3ccncc3)o2)c1`, the residual activity in assay [1] came to 68%; in assay [2] it was 58%; in assay [3], 93%; in [4] it was 74%; in assay [5], 81%; in [6], 78%. Besides, the residual activity came out at 93% in assay [7], 75% in assay [8], 112% in [9] and 94% in assay [10].
Take `O=C(Nc1cccc(Nc2cc(Nc3cccc(C(F)(F)F)c3)ncn2)c1)C1CC1`: the residual activity in assay [1] came to 94%; in assay [2], 80%; in assay [3], 89%; in assay [4], 95%; in [5], 96%; in assay [6], 53%. Also, the residual activity came to 92% in assay [7], 88% in [8], 88% in assay [9] and 30% in assay [10].
On to `O=C1Nc2cc(Br)ccc2/C1=C1/Nc2ccccc2/C1=N\O`, for which the residual activity in [1] came to 90%; in [2], 93%; in assay [3], 1%; in assay [4], 0%; in assay [5], 79%; in assay [6], 89%. Further, the residual activity in [7] worked out at 90%; in assay [8], 87%; in assay [9], 81%; in assay [10], 78%.
With `CN(C)c1ccc(/C=C2\C(=O)Nc3ccccc32)cc1`, the residual activity in assay [1] turned out to be 112%; in assay [2] it was 38%; in assay [3], 66%; in assay [4], 32%; in [5] it was 91%; in assay [6], 92%. The residual activity came out at 106% in assay [7], 103% in [8], 100% in [9] and 99% in [10].
